Among all 5,500 compounds or so, about 2,000 (36%) were called active. Not shown: some 18% with an inconclusive outcome. No stated cut-off is given here; in the data, active means normalized growth mostly below about 0.91 (no sharp cut-off); inconclusive means no clear call, values can overlap the other calls; inactive means mostly above about 0.92. This is one part of the list.
Assay: chemical genetic growth profiling, strain panel (AID 1159580);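 further: tested at 20 µM; growth read once vehicle control cultures reached saturation at 30 °C; 1 = growth at the plate median or of vehicle wells; lower values mean less growth of the strain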
Conditions: growth OD
[1] = S. cerevisiae deletion strains, locus YAL040C, strain CLN3, hits give low values
[2] = S. cerevisiae deletion strains, locus YCL061C, strain MRC1 (second series), hits give low values
[3] = S. cerevisiae deletion strains, locus YDR150W, strain NUM1, hits give low values
[4] = S. cerevisiae deletion strains, locus YDR363W, strain ESC2, hits give low values
[5] = S. cerevisiae deletion strains, locus YER002W, strain NOP16, hits give low values
[6] = S. cerevisiae deletion strains, locus YGR078C, strain PAC10, hits give low values
[7] = S. cerevisiae deletion strains, locus YGR229C, strain SMI1, hits give low values
[8] = S. cerevisiae deletion strains, locus YJR075W, strain HOC1, hits give low values
[9] = S. cerevisiae deletion strains, locus YMR263W, strain SAP30, hits give low values
[10] = S. cerevisiae deletion strains, locus YNL153C, strain GIM3, hits give low values
[11] = S. cerevisiae deletion strains, locus YNL175C, strain NOP13, hits give low values
[12] = S. cerevisiae deletion strains, locus YNL197C, strain WHI3, hits give low values
[13] = S. cerevisiae deletion strains, locus YNL224C, strain SQS1, hits give low values
[14] = S. cerevisiae deletion strains, locus YOR083W, strain WHI5 (second series), hits give low values
[15] = S. cerevisiae deletion strains, locus YPL241C, strain CIN2, hits give low values
[16] = S. cerevisiae deletion strains, locus YNL322C, strain KRE1, hits give low values
[17] = S. cerevisiae deletion strains, locus YPL055C, strain LGE1, hits give low values

Measured: normalized growth

O=C(O)Cc1c[nH]c2ccc(O)cc12
inactive: [1] 0.988 | [2] 1 | [3] 1.01 | [4] 1 | [5] 0.974 | [6] 0.979 | [7] 1.08 | [8] 1.01 | [9] 0.995 | S. cerevisiae deletion strains, locus YMR307W, strain GAS1, hits give low values 1.01 | [10] 0.961 | [11] 0.982 | [12] 0.975 | [13] 1.01 | [14] 1 | [15] 0.992

Cc1ccc(CC(=O)O)cc1
active: [6] 0.926 | [8] 0.885
inactive: S. cerevisiae deletion strains, locus YAL013W, strain DEP1, hits give low values 0.973 | S. cerevisiae deletion strains, locus YBR229C, strain ROT2, hits give low values 0.978 | S. cerevisiae deletion strains, locus YDL101C, strain DUN1, hits give low values 0.938 | [3] 0.884 | S. cerevisiae deletion strains, locus YEL061C, strain CIN8, hits give low values 1.02 | S. cerevisiae deletion strains, locus YHR030C, strain SLT2, hits give low values 1.04 | S. cerevisiae deletion strains, locus YHR087W, strain rtc3, hits give low values 0.947 | S. cerevisiae deletion strains, locus YJR043C, strain POL32, hits give low values 0.959 | S. cerevisiae deletion strains, locus YKL190W, strain CNB1, hits give low values 1.01 | S. cerevisiae deletion strains, locus YLR039C, strain RIC1, hits give low values 1.01 | S. cerevisiae deletion strains, locus YLR058C, strain SHM2 (second series), hits give low values 0.972 | S. cerevisiae deletion strains, locus YLR085C, strain ARP6, hits give low values 1.08 | S. cerevisiae deletion strains, locus YLR262C, strain YPT6, hits give low values 0.998 | S. cerevisiae deletion strains, locus YML094W, strain GIM5, hits give low values 1.03 | S. cerevisiae deletion strains, locus YMR219W, strain ESC1, hits give low values 0.985 | [9] 0.938 | [10] 0.964 | S. cerevisiae deletion strains, locus YNL298W, strain CLA4 (second series), hits give low values 1.06 | [16] 0.981 | S. cerevisiae deletion strains, locus YNR030W, strain Alg12, hits give low values 1.03 | S. cerevisiae deletion strains, locus YOL006C, strain TOP1, hits give low values 1.06 | [17] 0.906 | [15] 1.02 | S. cerevisiae deletion strains, locus YPR135W, strain CTF4, hits give low values 1.03 | S. cerevisiae strains, strain wild type, hits give low values 1.02

O=C(O)Cc1ccc(O)c(O)c1
inactive: [1] 1.05 | [2] 1 | [3] 1.01 | [4] 0.993 | [5] 0.996 | [6] 1.02 | [7] 0.976 | [10] 1.02 | [11] 1.02 | [12] 1.02 | [13] 0.982 | [16] 1 | [14] 0.996 | [17] 0.982

Source: PubChem BioAssay AID1159580 (chemical genetic matrix, 2015)
